Screening results as filed in PubChem.
The list is not random: actives were taken first. Their share in the collection is about 21%.
Shiga inhibitor: Shiga toxin inhibition | Vero cells, Shiga toxin protein synthesis inhibition reporter | inhibition, % at 38.7 µM | 290,000 tested, 9.2% active; in the data active = inhibition mostly above about 28%, no sharp cut-off; inactive = mostly below about 43%; note: 0% is about no effect
Sm TGR inh: blocks Schistosoma mansoni thioredoxin glutathione reductase | Q962Y6 | purified TGR, DTNB reduction, TNB absorbance 405 nm | Potency, µM (doses to about 114 µM), for inactives: top-dose activity change, negative = inhibition, usual class: inhibitors | 360,000 tested, 3% active | AID 485364; note: potency is the fitted concentration of half-maximal effect; % is set by controls: 0 for no effect and ±100 for the full control effect; nearly all actives have a fitted effect of over 60% in size
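TGR 20 nM + NADPH 100 uM (dispensed conc.), cpd preinc 15 min RT; start with NADPH (500 uM addition) then DTNB (15 mM addition). Kinetic TNB absorbance, 405 nm filter. Four-parameter Hill fit across titration.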
Pf growth 96h: inhibits malaria parasite growth, 96 h | P. falciparum luciferase reporter growth, 96 h | Potency, µM (doses to about 28.7 µM), without a hit: top-dose activity change, negative = inhibition, hits mostly inhibitors | 320,000 tested, 6.9% active; note: potency is the fitted concentration of half-maximal effect; % is set by controls: 0 for no effect and ±100 for the full control effect
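Compounds incubated with erythrocytes infected by luciferase-expressing P. falciparum (2% hematocrit, 0.05% parasitemia final) for 96 hours, 37 C in 5% CO2. Growth inhibition scored as decreased luciferase luminescence.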
NS1 inh: blocks influenza NS1 protein function. Potency, µM (highest dose often 46.1 µM), inactives show at the top dose activity, positive = more growth. 270,000 tested, 0.4% active. AID 2326; calls by dose curve; note: potency is the fitted concentration of half-maximal effect; actives are rising curves; nearly all actives have a fitted effect of over 50% in size
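S. cerevisiae expressing influenza A NS1, grown in glucose, washed, then diluted 1:100 into pH 6.0 -URA galactose medium with 23 nl compound. Growth recovery read as OD600; NS1-free strain serves as control.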
CHX counter: affects cycloheximide protein synthesis inhibition readout, counter-screen; max response, %; 300,000 tested, 12% active; cell reporter, cycloheximide protein synthesis inhibition counterscreen; in the data active = max response mostly above about 13%, no sharp cut-off; inactive = mostly below about 14%; note: read at 38.3 µM for the half of the compounds with a filed dose; 0% is about no effect
Pf growth 48h: inhibits P. falciparum growth in the first generation, 48 h | P. falciparum luciferase growth in erythrocytes, 48 h | Potency, µM (series often up to 28.7 µM), inactives show at the top dose activity change, negative = inhibition, usual class: inhibitors | 310,000 tested, 5.9% active | AID 504832; note: potency is the fitted concentration of half-maximal effect; % is set by controls: 0 for no effect and ±100 for the full control effect
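Parasite viability was followed by luminescence of a genomically integrated firefly luciferase. Cultures held 0.1% parasitemia at 2% hematocrit (final), incubated under 5% CO2 at 37 C.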
The depositor's hits bear a star; ? = inconclusive; / = no result shown. Unless noted, calls come from the whole dose curve; as a rule, active = well fitted curve in the direction sought with a large enough effect; inconclusive = small, poorly fitted or top-dose-only effect, or another doubt; inactive = no such curve, though single readings can be large; an effect the other way counts as inactive or inconclusive.

SMILES | Shiga inhibitor | Sm TGR inh | Pf growth 96h | NS1 inh | CHX counter | Pf growth 48h
COc1ccc(C)cc1NC(=O)C1CCCN(c2ncnc3onc(C)c23)C1 (stereo unspecified) | / | -0.3% | / | / | / | /
CCOc1cc2[nH]c(=O)n(CCCN3CCN(c4ccc(OC)cc4)CC3)c(=O)c2cc1OCC | -8.8 | 0.1% | ? | / | 1.9 | ?
O=C(NC(=S)Nc1ccc(S(=O)(=O)N2CCCC2)cc1)c1cccs1 | 0.4 | 17.8µM* | ? | 10.7% | 13.1 | -17.4%
Cc1ccc(C)c(C(=O)CCC(=O)N2CCN(c3cccc(C(F)(F)F)c3)CC2)c1 | / | -5.8% | ? | / | / | -18.9%
COc1cccc(NC(=O)CN(C)C(C)C(=O)NC(C)c2ccc(Cl)cc2Cl)c1 (stereo unspecified) | / | -1.0% | ? | / | / | -19.5%
Cc1ccc(C)c(OCC(O)CN2CCC(CN3C(=O)c4cccc5cccc(c45)C3=O)CC2)c1 (stereo unspecified) | -4.8 | -9.4% | 0.0% | 11.5% | -1.4 | 6.5%
Cn1ncnc1SCc1cn2cccnc2n1 | -30.8 | 8.7% | 10.6% | -0.9% | -2.5 | 10.7%
Cc1ccc(C)c(N(C(=O)Cn2nnc(-c3cccs3)n2)C(C(=O)NC2CCCC2)c2ccncc2)c1 (stereo unspecified) | 14.7 | -1.8% | ? | -13.0% | -1.3 | 4.65µM*
CSc1nc(N(C)CCO)c2sc3nc(-c4ccco4)c4c(c3c2n1)CCC4 | 14.5 | 1.41µM* | ? | ? | 0.8 | ?
Cc1c(C)n(CC(O)CN2C(=O)c3ccccc3S2(=O)=O)c2ccccc12 (stereo unspecified) | -16.6 | 6.2% | / | -1.3% | 13.1 | -2.1%
O=C(Nc1nc(-c2ccccc2)c(-c2ccccc2)o1)c1ccc(F)cc1 | 6.6 | -16.5% | 9.28µM* | -67.8% | 0.4 | ?
CCOc1ccc(-c2cn3c(n2)sc2cc(C(=O)NCCc4ccc(OC)c(OC)c4)ccc23)cc1 | / | -3.5% | / | / | / | /
Cc1cc(C)cc(NC(=O)CSc2nc(-c3ccccc3)c3cc(F)ccc3n2)c1 | / | 2.1% | / | / | / | /
CC(C)CNc1nc(N)[nH]c(=O)c1NC=O | / | / | / | -1.0% | / | /
COc1cc(C(=O)NC(=S)Nc2ccccc2N2CCOCC2)cc(OC)c1OC | -7.8 | 25.1µM* | 25.6% | -5.4% | 1.4 | ?
COc1cc(/C=N/Nc2nc3ccccc3o2)cc(OC)c1O | 42.3 | -11.3% | / | -79.2% | 25.2 | 6.9%
Clc1cccc(C2=NC(c3cccs3)=Nc3ccc(Br)cc3N2)c1 | / | 4.5% | / | / | / | /
CC(=O)c1cccc(NC(=O)CCCCCn2nnc3ccccc3c2=O)c1 | 3.4 | -22.7% | 3.29µM* | -1.4% | 5.9 | 6.57µM*
O=C(O)CSC1CC(=O)N(c2cccc(Cl)c2)C1=O (stereo unspecified) | -14.0 | ? | 6.0% | -10.8% | -2.3 | /
C=CCc1ccccc1OCC(O)CN1CCN(c2ccc(OC)cc2)CC1 (stereo unspecified) | -17.8 | 7.5% | 6.57µM* | -9.7% | 3.5 | 1.5%
COc1ccc(-c2cn3cccnc3n2)cc1NC(=O)Nc1cc(C)ccc1C | / | -12.7% | 11.7µM* | / | / | ?
